Of roughly 8,800 targets only a part is listed; those with a hit were picked by preference. About 0.5% of all pairs of compound and target were hits. Unmarked numbers belong to inactive results.
Experiments:
Assay in all cases: log2 fold change, soluble protein after heating vs DMSO (PISA); higher = thermal stabilisation; K562 lysate, 10 uM; active = over 0.2 and 3.5 SD of the protein, either way, in both replicates (recomputed)
dasatinib = compound: Cc1nc(Nc2ncc(C(=O)Nc3c(C)cccc3Cl)s2)cc(N2CCN(CCO)CC2)n1 [dasatinib]
Summary of the method: (§1)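 Following dounce homogenisation of K562 pellets in PBS pH 7.4 with 1 mM MgCl2, crude extract at 1 mg/mL protein was incubated for 30 min with 10 μM compound. Aliquots were then heated for 3 min over 48°C-58°C and pooled, NP-40 was added to 0.5% at 4°C, and soluble protein was recovered as the supernatant at 21,000xg for 90 min. Channel-sum-equalised TMTpro 16plex LC-MS/MS quantified this protein. Each value, from duplicates, is a log-two fold change in thermal stability relative to solvent controls.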

[1] = compound: Cn1cc(-c2ccc3c(c2)CCN3C(=O)Cc2cccc(C(F)(F)F)c2)c2c(N)ncnc21
Summary of the method: as §1

quisinostat = compound: Cn1cc(CNCC2CCN(c3ncc(C(=O)NO)cn3)CC2)c2ccccc21 [quisinostat]
Summary of the method: as §1

[2] = compound: NC(=O)Nc1cc(-c2cccc(F)c2)sc1C(=O)N[C@H]1CCCNC1
Summary of the method: as §1

[3] = compound: NC(=O)c1cnc(N[C@@H]2CCCC[C@@H]2N)nc1Nc1cccc(-n2nccn2)c1
Summary of the method: as §1

[4] = compound: NC1(c2ccc(-c3nc4ccn5c(=O)[nH]nc5c4cc3-c3ccccc3)cc2)CCC1
Summary of the method: as §1

vorinostat = compound: O=C(CCCCCCC(=O)Nc1ccccc1)NO [vorinostat]
Summary of the method: as §1

silmitasertib = compound: O=C(O)c1ccc2c(c1)nc(Nc1cccc(Cl)c1)c1ccncc12 [silmitasertib]
Summary of the method: as §1

[5] = compound: O=C1NC(=O)C(c2cnc3ccccn23)=C1c1cn2c3c(cc(F)cc13)CN(C(=O)N1CCCCC1)CC2
Summary of the method: as §1

entospletinib = compound: c1cn2cc(-c3ccc4cn[nH]c4c3)nc(Nc3ccc(N4CCOCC4)cc3)c2n1 [entospletinib]
Summary of the method: as §1

nilotinib = compound: Cc1cn(-c2cc(NC(=O)c3ccc(C)c(Nc4nccc(-c5cccnc5)n4)c3)cc(C(F)(F)F)c2)cn1 [nilotinib]
Summary of the method: as §1

[6] = compound: Cc1nc(Nc2n[nH]c3c2CN(C(=O)N[C@H](CN(C)C)c2ccccc2)C3(C)C)c2sccc2n1
Summary of the method: as §1

[7] = compound: Cc1ncc(-c2ccnc(Nc3ccc(S(C)(=O)=O)cc3)n2)n1C(C)C
Summary of the method: as §1

tipifarnib = compound: Cn1cncc1[C@@](N)(c1ccc(Cl)cc1)c1ccc2c(c1)c(-c1cccc(Cl)c1)cc(=O)n2C [tipifarnib]
Summary of the method: as §1

[8] = compound: NCC(=O)Nc1ccc(-n2nc(C(F)(F)F)cc2-c2ccc3c(ccc4ccccc43)c2)cc1
Summary of the method: as §1

Chain of UniProt Q13188 (Q13188 whole entry, looked up): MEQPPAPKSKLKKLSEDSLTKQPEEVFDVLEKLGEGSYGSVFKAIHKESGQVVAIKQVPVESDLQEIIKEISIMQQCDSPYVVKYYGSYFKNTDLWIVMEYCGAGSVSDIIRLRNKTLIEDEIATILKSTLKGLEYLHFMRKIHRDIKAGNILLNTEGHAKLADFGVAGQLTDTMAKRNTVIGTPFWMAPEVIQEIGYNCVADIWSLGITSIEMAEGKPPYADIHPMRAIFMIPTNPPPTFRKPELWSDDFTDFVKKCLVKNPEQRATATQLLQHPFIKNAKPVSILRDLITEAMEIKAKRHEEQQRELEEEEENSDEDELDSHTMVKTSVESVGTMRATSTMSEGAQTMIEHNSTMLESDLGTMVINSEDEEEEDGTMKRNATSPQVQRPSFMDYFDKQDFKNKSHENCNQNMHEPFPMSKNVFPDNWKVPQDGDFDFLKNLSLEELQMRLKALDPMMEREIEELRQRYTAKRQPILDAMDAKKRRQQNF
Chain of UniProt O60225 (O60225 whole entry, looked up): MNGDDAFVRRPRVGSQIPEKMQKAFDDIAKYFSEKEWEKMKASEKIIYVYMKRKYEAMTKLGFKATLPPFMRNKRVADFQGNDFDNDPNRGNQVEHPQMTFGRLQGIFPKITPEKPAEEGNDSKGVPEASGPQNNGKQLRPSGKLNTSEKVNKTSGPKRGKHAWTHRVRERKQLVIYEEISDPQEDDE
Chain of UniProt Q8IVJ1 (Q8IVJ1 whole entry, looked up): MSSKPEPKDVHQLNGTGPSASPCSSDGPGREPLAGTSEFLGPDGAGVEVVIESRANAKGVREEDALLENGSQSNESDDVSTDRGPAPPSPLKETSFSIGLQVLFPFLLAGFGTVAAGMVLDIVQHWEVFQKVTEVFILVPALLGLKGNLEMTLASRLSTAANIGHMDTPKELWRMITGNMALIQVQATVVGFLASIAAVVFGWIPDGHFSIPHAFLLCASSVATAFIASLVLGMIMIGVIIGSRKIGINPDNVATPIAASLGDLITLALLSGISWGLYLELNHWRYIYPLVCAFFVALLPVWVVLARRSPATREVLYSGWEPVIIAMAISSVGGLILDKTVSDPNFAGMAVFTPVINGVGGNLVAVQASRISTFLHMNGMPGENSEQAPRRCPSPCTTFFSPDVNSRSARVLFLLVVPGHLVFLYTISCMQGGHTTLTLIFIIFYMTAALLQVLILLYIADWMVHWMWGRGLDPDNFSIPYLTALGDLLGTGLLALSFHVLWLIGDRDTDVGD
Chain of UniProt O60504 (O60504 whole entry, looked up): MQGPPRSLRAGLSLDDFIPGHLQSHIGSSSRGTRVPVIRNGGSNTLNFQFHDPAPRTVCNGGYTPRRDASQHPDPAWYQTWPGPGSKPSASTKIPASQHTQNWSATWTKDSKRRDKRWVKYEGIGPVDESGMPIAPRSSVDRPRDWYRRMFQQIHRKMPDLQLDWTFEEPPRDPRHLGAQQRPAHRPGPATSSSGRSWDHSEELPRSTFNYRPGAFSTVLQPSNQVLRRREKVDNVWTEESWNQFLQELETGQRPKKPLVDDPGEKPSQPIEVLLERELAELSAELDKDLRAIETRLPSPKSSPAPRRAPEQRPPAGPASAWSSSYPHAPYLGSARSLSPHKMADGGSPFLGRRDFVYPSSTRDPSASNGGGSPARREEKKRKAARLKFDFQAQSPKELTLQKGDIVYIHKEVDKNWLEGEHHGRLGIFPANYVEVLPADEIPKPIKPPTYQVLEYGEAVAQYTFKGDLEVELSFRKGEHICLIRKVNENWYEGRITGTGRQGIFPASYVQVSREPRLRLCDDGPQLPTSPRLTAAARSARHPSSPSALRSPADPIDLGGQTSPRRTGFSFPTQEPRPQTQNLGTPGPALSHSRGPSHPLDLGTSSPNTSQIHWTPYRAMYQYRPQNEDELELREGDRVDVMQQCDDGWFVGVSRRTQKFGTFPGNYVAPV
Chain of UniProt Q9UHW9 (Q9UHW9 whole entry, looked up): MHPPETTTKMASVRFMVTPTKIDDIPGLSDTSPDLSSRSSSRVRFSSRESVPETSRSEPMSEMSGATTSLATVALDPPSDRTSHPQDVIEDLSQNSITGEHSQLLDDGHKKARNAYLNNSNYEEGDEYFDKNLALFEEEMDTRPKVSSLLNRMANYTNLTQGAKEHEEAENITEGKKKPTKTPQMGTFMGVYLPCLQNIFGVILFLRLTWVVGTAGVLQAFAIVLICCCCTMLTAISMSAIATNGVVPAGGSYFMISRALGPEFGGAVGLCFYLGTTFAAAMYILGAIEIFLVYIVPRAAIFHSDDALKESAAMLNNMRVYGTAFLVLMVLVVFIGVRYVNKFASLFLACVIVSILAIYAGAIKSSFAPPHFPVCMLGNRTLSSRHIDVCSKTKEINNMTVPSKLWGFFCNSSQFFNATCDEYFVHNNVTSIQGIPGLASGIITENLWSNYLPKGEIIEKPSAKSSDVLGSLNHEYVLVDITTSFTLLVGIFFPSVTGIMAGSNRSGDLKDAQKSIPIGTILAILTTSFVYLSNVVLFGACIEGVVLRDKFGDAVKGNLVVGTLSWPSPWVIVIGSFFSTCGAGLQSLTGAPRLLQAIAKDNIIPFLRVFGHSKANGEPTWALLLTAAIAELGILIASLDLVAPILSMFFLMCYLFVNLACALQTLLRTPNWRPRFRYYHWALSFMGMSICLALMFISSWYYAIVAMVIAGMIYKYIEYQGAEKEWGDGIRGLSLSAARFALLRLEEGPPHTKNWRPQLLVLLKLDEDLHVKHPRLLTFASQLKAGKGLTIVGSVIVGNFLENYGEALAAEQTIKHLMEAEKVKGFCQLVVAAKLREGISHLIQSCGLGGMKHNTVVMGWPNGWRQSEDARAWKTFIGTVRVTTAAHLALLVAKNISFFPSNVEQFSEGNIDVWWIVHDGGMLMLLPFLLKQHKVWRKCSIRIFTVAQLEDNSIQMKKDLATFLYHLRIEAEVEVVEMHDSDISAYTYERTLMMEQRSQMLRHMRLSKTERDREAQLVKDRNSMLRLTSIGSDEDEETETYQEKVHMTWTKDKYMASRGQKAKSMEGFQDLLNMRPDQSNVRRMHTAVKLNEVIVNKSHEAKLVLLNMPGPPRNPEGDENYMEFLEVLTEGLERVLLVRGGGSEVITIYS
Chain of UniProt O60906 (O60906 whole entry, looked up): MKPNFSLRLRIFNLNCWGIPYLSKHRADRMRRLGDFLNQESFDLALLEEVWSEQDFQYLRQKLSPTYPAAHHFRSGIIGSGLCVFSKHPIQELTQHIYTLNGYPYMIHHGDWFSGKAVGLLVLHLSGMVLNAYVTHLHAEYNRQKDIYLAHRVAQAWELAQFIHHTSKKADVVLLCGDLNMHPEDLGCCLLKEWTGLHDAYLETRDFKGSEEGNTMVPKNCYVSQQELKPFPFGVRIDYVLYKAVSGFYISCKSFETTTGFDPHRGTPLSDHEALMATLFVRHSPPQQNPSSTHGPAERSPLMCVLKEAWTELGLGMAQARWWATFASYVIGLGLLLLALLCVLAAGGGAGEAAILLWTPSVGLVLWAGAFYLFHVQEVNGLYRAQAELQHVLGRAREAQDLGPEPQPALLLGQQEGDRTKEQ
Chain of UniProt Q8TAD8 (Q8TAD8 whole entry, looked up): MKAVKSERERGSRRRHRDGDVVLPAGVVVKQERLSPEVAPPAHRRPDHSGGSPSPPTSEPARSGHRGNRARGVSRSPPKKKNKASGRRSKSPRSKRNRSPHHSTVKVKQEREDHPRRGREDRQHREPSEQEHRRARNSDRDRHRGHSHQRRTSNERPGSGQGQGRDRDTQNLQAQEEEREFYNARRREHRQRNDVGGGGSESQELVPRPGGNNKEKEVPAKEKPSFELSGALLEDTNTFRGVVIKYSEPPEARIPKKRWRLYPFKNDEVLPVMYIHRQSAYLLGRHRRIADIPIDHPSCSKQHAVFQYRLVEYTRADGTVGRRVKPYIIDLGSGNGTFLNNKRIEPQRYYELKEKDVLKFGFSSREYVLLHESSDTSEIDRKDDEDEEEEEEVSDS
Chain of UniProt Q6NXT4 (Q6NXT4 whole entry, looked up): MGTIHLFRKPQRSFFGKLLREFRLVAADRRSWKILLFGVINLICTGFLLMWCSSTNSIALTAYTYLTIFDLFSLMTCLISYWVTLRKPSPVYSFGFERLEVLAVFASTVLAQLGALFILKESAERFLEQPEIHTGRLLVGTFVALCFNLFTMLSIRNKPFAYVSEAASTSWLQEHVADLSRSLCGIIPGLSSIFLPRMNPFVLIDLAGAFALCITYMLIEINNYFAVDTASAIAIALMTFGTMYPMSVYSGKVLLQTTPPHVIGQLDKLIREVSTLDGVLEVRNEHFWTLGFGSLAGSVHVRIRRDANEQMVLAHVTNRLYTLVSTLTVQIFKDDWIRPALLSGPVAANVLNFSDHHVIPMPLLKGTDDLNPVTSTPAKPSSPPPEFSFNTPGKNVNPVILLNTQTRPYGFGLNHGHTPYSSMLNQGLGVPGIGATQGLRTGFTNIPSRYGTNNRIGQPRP
Chain of UniProt P12931 (P12931 whole entry, looked up): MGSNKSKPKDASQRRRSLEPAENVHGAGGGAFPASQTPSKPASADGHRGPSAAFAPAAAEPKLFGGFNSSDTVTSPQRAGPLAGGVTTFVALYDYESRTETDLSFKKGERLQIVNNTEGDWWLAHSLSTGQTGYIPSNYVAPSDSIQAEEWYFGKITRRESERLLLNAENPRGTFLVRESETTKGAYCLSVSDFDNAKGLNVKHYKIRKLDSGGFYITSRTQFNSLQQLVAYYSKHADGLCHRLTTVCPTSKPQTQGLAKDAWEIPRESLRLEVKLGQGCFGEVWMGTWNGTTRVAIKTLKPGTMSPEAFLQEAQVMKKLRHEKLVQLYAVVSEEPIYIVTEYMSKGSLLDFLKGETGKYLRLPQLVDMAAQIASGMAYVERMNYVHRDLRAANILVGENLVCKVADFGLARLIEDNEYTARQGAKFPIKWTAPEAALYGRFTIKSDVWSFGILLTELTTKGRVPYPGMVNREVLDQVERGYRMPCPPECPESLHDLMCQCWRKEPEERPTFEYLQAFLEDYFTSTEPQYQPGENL

Row | Target | log2 fold change (dasatinib) | log2 fold change [1] | log2 fold change (quisinostat) | log2 fold change [2] | log2 fold change [3] | log2 fold change [4] | log2 fold change (vorinostat) | log2 fold change (silmitasertib) | log2 fold change [5] | log2 fold change (entospletinib) | log2 fold change (nilotinib) | log2 fold change [6] | log2 fold change [7] | log2 fold change (tipifarnib) | log2 fold change [8]
1 | SLC12A6 isoform 2 (UniProt Q9UHW9) | -0.072 | 0.206 | -0.011 | -0.055 | -0.043 | 0.039 | 0.17 | -0.03 | -0.064 | -0.114 | – | – | – | – | –
2 | SLC30A6 isoform 2 (UniProt Q6NXT4) | – | – | -0.048 | 0.093 | 0.012 | -0.096 | 0.11 | 0.01 | 0.001 | 0.064 | -0.029 | 0.118 | -0.067 | -0.071 | 0.014
3 | SSX5 isoform 2 (UniProt O60225) | – | – | – | – | 0.026 | 0.15 | -0.059 | 0.091 | – | -0.035 | 0.008 | -0.018 | 0.064 | 0.061 | -0.111
4 | SNIP1 (UniProt Q8TAD8) | – | – | – | – | – | – | – | – | – | – | -0.1 | 0.037 | -0.078 | -0.149 | –
5 | SLC41A1 (UniProt Q8IVJ1) | – | – | 0.23 | -0.003 | 0.014 | 0.055 | 0.06 | -0.063 | -0.37 (active) | 0.007 | -0.009 | 0.012 | 0.07 | -0.02 | –
6 | SLC39A13 (UniProt Q96H72) | – | – | – | – | – | -0.018 | -0.064 | -0.092 | – | – | – | – | – | – | –
7 | SMPD2 (UniProt O60906) | -0.169 | -0.102 | – | – | 0.029 | 0.069 | 0.261 | -1.47 (active) | – | 0.058 | – | – | – | – | –
8 | SORBS3 (UniProt O60504) | 0.005 | -0.019 | -0.088 | 0.022 | 0.036 | -0.019 | -0.561 (active) | 0.057 | 0.031 | 0.01 | – | – | – | – | -0.122
9 | SRC isoform 2 (UniProt P12931) | – | -0.023 | – | – | 0.015 | 0.012 | 0.073 | -0.069 | – | -0.111 | – | – | – | – | –
10 | STK3 isoform 2 (UniProt Q13188) | 0.132 | 0.276 | -0.077 | – | 0.108 | -0.01 | -0.05 | 0.022 | 0.025 | -0.003 | 0.015 | 0.274 | 0.179 | -0.014 | 0.034

Reference: the supplement of paper PMC10849652
